Results from PubChem BioAssay (NCI).
This is part of a sample that, as a whole, favours compounds with a hit. Of some 83,000 tested, about 20% had one in any assay.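 Method: cells in 96-well plates; compound added at one concentration; 48 h incubation; percent growth measured; values under 10 scored active.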 The source made the active and inactive calls.

system: BT-549 breast; test: NCI-60 one-dose screen, 48 h (100 = growth as untreated, 0 = no growth, -100 = all killed); details: 10 µM
Description: Growth inhibition of the BT-549 human tumor cell line is measured as a screen for anti-cancer activity. Cells are grown in 96 well plates and exposed to the test compound for 48 hours. Compounds are tested at a single concentration, which is 10^-5 M for most compounds. The reported endpoint is percent growth (GI% or GIPRCNT), where numbers from 0 - 100% represent growth inhibition, and numbers from -100% - 0 represent cell death. For example, a value of 40 represents 60% growth inhibition. A value of 0 means no net growth occurred over the course of the experiment. A value of -40 indicates 40% of cells at the beginning of the experiment died by the end of the experiment. A value of -100 means all cells are dead at the end of the experiment.
NCI-60 Human Tumor Cell Lines Screen was performed using the standard one-dose NCI protocol, which is described in more detail at https://dtp.cancer.gov/discovery_development/nci-60/default.htm.
Compounds with GIPRCNT values below 10 were considered active. Activity score was based on GIPRCNT using the following formula: […]
Score is 0 for GIPRCNT values of 100 or above, 50 for GIPRCNT values of 0, and 100 for GIPRCNT values of -100.

| Structure (SMILES) | growth |
| --- | --- |
| CC(=O)O[C@H]1C[C@H](O[C@H]2[C@@H](O)C[C@H](O[C@H]3[C@@H](O)C[C@H](O[C@H]4CC[C@@]5(C)C(CCC6C5C[C@@H](O)[C@]5(C)[C@@H](C7=CC(=O)OC7)CC[C@]65O)C4)O[C@@H]3C)O[C@@H]2C)O[C@H](C)[C@H]1O[C@@H]1O[C@H](CO)[C@@H](O)[C@H](O)[C@H]1O (stereo not given in full) | -91% (active) |
| CCCCn1cc(C(=O)/C(C#N)=C/c2cc3ccccc3nc2Cl)c2cc(OC)ccc21 | 91.7% (inactive) |
| O=C(c1cccs1)C1NO[N+]([O-])=C1c1cccs1 (stereo not given) | 88.7% (inactive) |
| COc1cc(NCCCCCN=C(N)N)c2ncccc2c1 | 38.7% (inactive) |
| CC1([N+](=O)[O-])COP(=O)(Nc2ccc(F)cc2)OC1 (stereo not given) | 96.8% (inactive) |
| Nc1ccc([N+](=O)[O-])c2c1Oc1ccccc1O2 | 87% (inactive) |
| Cc1cc(NC(=O)NCCOc2ccc(N3C(N)=NC(N)=NC3(C)C)cc2Cl)ccc1S(=O)(=O)F | 52.1% (inactive) |
| CC(C)CCC1(CCO)C(=O)NC(=S)NC1=O | 109% (inactive) |
| CCC(CC)(c1ccccc1)C(OC(N)=O)c1ccccc1 (stereo not given) | 110% (inactive) |
| ClCCN(CCCl)c1ccc(C=NCCc2c[nH]c3ccccc23)cc1 | 81.9% (inactive) |
| CC(C)[C@]12O[C@H]1[C@@H]1O[C@]13[C@]1(O[C@H]1C[C@H]1C4=C(CC[C@@]13C)C(=O)OC4)[C@@H]2OC(=O)OC(C)(C)C | -12.2% (active) |
| CCN(CC)c1ccc(C=C2C(=O)NC(=S)NC2=O)cc1 | 98.5% (inactive) |
| Oc1ccc(Br)cc1CN1CCN(Cc2ccc(Cl)cc2)CC1 | 86.3% (inactive) |
| CCOC(=O)/C=C(\C)Nc1ccc(N/C(C)=C/C(=O)OCC)c2c1Oc1ccccc1O2 | 102% (inactive) |
| O=[N+]([O-])c1ccccc1N1CCNCC1 | 111% (inactive) |
| Cc1cc(C)nc(C)c1.[Cl][Hg][Cl] | 100% (inactive) |
| Cc1ccc2oc(=O)c3c(c2c1)OC(N)=C(C#N)C3c1ccco1 (stereo not given) | 98.8% (inactive) |
| CC(=O)Oc1ccc(Cl)cc1 | 98.3% (inactive) |
| CCCCN(CCCC)CC(O)c1ccccc1 (stereo not given) | 124% (inactive) |
| O=C(CC1(O)C(=O)Nc2ccc(F)cc21)c1ccc(C(=O)NCC2CCC3(CC2)OOC2(CCCCC2)OO3)cc1 (stereo not given) | 78% (inactive) |

| Structure (SMILES) | growth |
| --- | --- |
| COc1ccc(CN2CCN(Cc3ccccc3)CC2)c(O)c1 | 92% (inactive) |
| [Cl][Hg][n]1cnc2c(Cl)c(Cl)c(Cl)cc21 | 112% (inactive) |
| C=CC(O)CN1CC1CC (stereo not given) | 93.5% (inactive) |
| O=CN1N=C(c2ccc3c(c2)OCO3)CC1c1sc(N(CCCl)CCCl)nc1Cl (stereo not given) | 94.7% (inactive) |
| CCOC(=O)C1(c2ccccc2)CCN(CC(=O)c2ccc(NC(C)=O)cc2)CC1 | 97% (inactive) |
| C=CC(=O)NC(O)C(Cl)(Cl)Cl (stereo not given) | 97.5% (inactive) |
| Cn1cnnc1[S-].[Au+].c1ccc([PH+](c2ccccc2)c2ccccc2)cc1 | 36.8% (inactive) |
| CC1=C(SCCC(=O)OCC(=O)NCCC[Te]c2ccccc2)C(=O)c2ccccc2C1=O | -6.68% (active) |
| CC(C)C1c2ccc(O)cc2Oc2nc(N)c(C#N)c(N)c21 (stereo not given) | 84.2% (inactive) |
| COC1=CC(=O)OC(CCc2ccc3c(c2)OCO3)C1 (stereo not given) | 92.5% (inactive) |
| C[C@@H]1O[C@@H](O[C@H]2CC[C@@]3(C)[C@H](CCC4[C@@H]3C(O)C[C@]3(C)[C@@H](c5ccc(=O)oc5)CC[C@]43O)C2)[C@H](O)[C@H](O)[C@H]1O (stereo not given in full) | -89.9% (active) |
| CC(C)(O)/C=C/C(=O)[C@](C)(O)[C@H]1[C@H](O)C[C@@]2(C)[C@@H]3CC=C4[C@@H](C=C(O)C(=O)C4(C)C)[C@]3(C)C(=O)C[C@]12C | -60.1% (active) |
| NC(Cc1ccc(O)cc1)C(=O)N/N=C/c1ccc(N(CCCl)CCCl)cc1 (stereo not given) | 73.3% (inactive) |
| Cc1cccc(N(C)c2cccc3c2C(=O)[Se]C3)c1C | 52.4% (inactive) |
| CC(=O)Nc1ccc(Cc2ccc(NC(C)=O)cc2)cc1 | 117% (inactive) |
| CCOc1ccc(C(O)CN(C)Cc2ccccc2)cc1Cl (stereo not given) | 106% (inactive) |
| O=C(Nc1ccc(S(=O)(=O)F)cc1)Oc1ccccc1 | 98.2% (inactive) |
| N#CC1c2ccccc2C=CN1C(=O)c1ccc(N(CCCl)CCCl)cc1 (stereo not given) | 89.8% (inactive) |
| CC[CH2][Pb]([CH2]CC)([CH2]CC)[O]C(=O)C(F)(F)F | -95.3% (active) |
| S=P(Nc1ccccc1)(Nc1ccccc1)c1ccccc1 | 101% (inactive) |
